Data: PubChem BioAssay AID504773 (Broad Institute, 2011)
Entries with a potency or affinity are not part of this list. Values without a mark were called inactive.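 How the source made its calls: active means polarization signal falls with dose and the fitted half-maximal concentration is at or below ten times the sample's top valid dose; inconclusive means flat curve at 30 to 70% inhibition, or poor fit; inactive means signal rises, flat within 30%, or potency beyond limit.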

target: Golgi-associated PDZ and coiled-coil motif-containing protein (Homo sapiens) (UniProt Q9HD26); test: potency against CAL PDZ-peptide interaction – biochemical, fluorescence polarization, Cerulean-tagged CAL PDZ, cherry-picks, dose response (AID 504773); conditions: CAL PDZ-peptide binding, 1 h; series mostly up to 50 µM; activity change, negative = inhibition: at the top concentration;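 further: 0% = DMSO neutral wells and -100% = excess unlabeled competitor peptide wells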

SMILES | activity change, negative = inhibition [%]
COc1cccc(CN2CCN(C3CSCCSC3)CC2CCO)c1 (stereo unspecified) | 6.69
CCCC(=O)OCC(=O)Nc1ccccc1C#N | 2.59
O=C(NNS(=O)(=O)c1ccc(Cl)cc1)c1cccs1 | 20.6
O=C(C=Cc1ccccc1)c1cc(Br)ccc1O | -15.3
CCCNC(=O)C(=O)NCC1CCCN1CC (stereo unspecified) | -64.5
COc1ccc2ccccc2c1CN(C)Cc1ccccc1 | -18.8
O=[N+]([O-])c1ccccc1S(=O)(=O)NC1CCCCCCC1 | 9.08
CCC(C)(C)NC(=O)CSc1nc(Cc2ccccc2)nc2ccccc12 | 9.79
C=CCOc1ccc2ccccc2c1CNn1cn[nH]c1=S | 33
Cc1ccc2nc(-c3cccc(Br)c3)cc(C(=O)NC3=NCCS3)c2c1 | 7.84
CCNS(=O)(=O)c1ccc(CCC(=O)N2CCCC2)cc1 | 5.15
O=[N+]([O-])c1ccccc1/C=N/Nc1nc(N2CCCC2)nc(N2CCCC2)n1 | 7.89
COc1ccc(N2CCN(C(=O)c3cccc4nc(C)oc34)CC2)cc1 | 15.8
COc1ccccc1NC(=O)c1c([N+](=O)[O-])cnn1C | 25.3
Cc1ccc(-c2nc3ccccc3c(=O)o2)cc1 | 34.2
O=C(c1cccs1)N1CCN(C(=O)N2CCOCC2)CC1 | -23
Cc1ccc(NC(=O)N2CCCC2C(=O)NCC2CCCO2)cc1 (stereo unspecified) | 7.35
CC(=O)Nc1ccc(N/C=C/C(=O)c2ccccc2)cc1 | 14.7
COc1ccccc1C(=O)Nc1ccc2c(c1)CN(C(=O)CSC)CC2 | 5.71
Cc1cccc(NC(=O)Cn2cnc3c(oc4ccccc43)c2=O)c1C | 14.4
Cc1ccc(NC(=O)CN(C)CC(=O)Nc2cccc(F)c2)cc1S(=O)(=O)N1CCCCCC1 | 7.54
